# Reference: PubChem BioAssay (NCATS)
# Records with an inconclusive call do not appear. Entries that show only a call come without a potency. Active and inactive are the calls of the source. Calls come from the whole dose curve; as a rule, active = well fitted cell-killing curve with a large enough effect; inconclusive = small, poorly fitted or top-dose-only effect; inactive = flat fitted curve, though single readings scatter.
# Assay: Cellular viability qHTS for adrenocortical cancer (ACC) cell line NCI-H295R (AID 1963990); note: nearly all actives have a fitted effect of over 60% in size
# Conditions: CellTiter-Glo ATP luminescence, 48 h; series mostly up to 46.1 µM
# Summary of the method: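 Viability of NCI-H295R after 48 h of treatment (final up to 46 uM) measured through cellular ATP luminescence.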
# Potency is the fitted concentration of half-maximal effect.
row,SMILES,Potency
1,CCC1C(=O)OCC1Cc1cncn1C (stereo not given),inactive
2,CC1(C)[C@@H](O)CC[C@]2(C)[C@H]3C(=O)C=C4[C@@H]5C[C@@](C)(C(=O)O)CC[C@]5(C)CC[C@@]4(C)[C@]3(C)CC[C@@H]12,inactive
3,Cc1[nH]nc2ncc(C(=O)N3CCC[C@H]3c3ccc(Cl)cc3)cc12,inactive
4,Cc1ncc(CO)c(CN)c1O,inactive
5,COC(=O)[C@@H](N)Cc1ccc(O)c(O)c1,inactive
6,COc1ccccc1N1CCN(CCCCNC(=O)c2ccc(-c3ccc(C(C)=O)cc3)cc2)CC1,inactive
7,CC(C)CNc1ccnc(NCc2csc(-c3ccccc3)n2)n1,11.2 µM (active)
8,Cc1ccsc1C(=CCCN1CCC[C@@H](C(=O)O)C1)c1sccc1C,inactive
9,O=C([O-])C[O-].[Pt+2],inactive
10,CN1CCN(c2ccc(-c3cccc(CN4CCOCC4)c3)cc2NC(=O)c2c[nH]c(=O)cc2C(F)(F)F)CC1,inactive
11,CC(=O)[C@@]1(O)CC[C@H]2[C@@H]3C[C@H](C)C4=CC(=O)C=C[C@]4(C)[C@@]3(F)[C@@H](O)C[C@@]21C,inactive
12,Nc1ccc(S(=O)(=O)NC(=O)c2ccccc2)cc1,inactive
13,CCCOc1ccc2c(c1)CC[C@@H]1[C@@H]2CC[C@]2(C)C(OC)CC[C@@H]12 (stereo not given in full),inactive
14,Cc1ccc(O)c(-n2nc3ccccc3n2)c1,inactive
15,c1ccc2c(c1)CCc1ccccc1N2,inactive
16,COc1cc(NS(=O)(=O)c2ccc(N)cc2)nc(C)n1,inactive
17,O=C1OC(COc2ccccc2[N+](=O)[O-])CC1Cc1ccccc1 (stereo not given),inactive
18,CCOC(=O)c1cnc2c(cnn2CC)c1NN=C(C)C,inactive
19,Cc1ccc(/C=N/n2c(-c3ccccc3)csc2=S)cc1,inactive
20,CC(C)(C)C(=O)OCOC(=O)[C@@H]1N2C(=O)[C@@H](NC(=O)[C@H](N)c3ccccc3)[C@H]2SC1(C)C,inactive
21,CO[C@@H](C)Cn1c(=O)n(C)c2cnc3ccc(-c4cncc(C(C)(C)O)c4)cc3c21,0.891 µM (active)
22,CN1C(N)=N[C@](C)(c2cc(NC(=O)c3ccc(F)cn3)ccc2F)CS1(=O)=O,inactive
23,CCC(=O)NS(=O)(=O)c1ccc(-c2c(-c3ccccc3)noc2C)cc1,inactive
24,Cc1cc(C)cc(OCC2CNC(=O)O2)c1 (stereo not given),inactive
25,O=C1NC(=O)C(c2ccccc2)(c2ccccc2)N1,inactive
